An excerpt weighted towards active compounds, which were near 20% of everything screened.
HCMV inh = blocks human cytomegalovirus replication. HFF cells, HCMV-luciferase reporter, 72 h; stronger effect = lower value. activity change, negative = inhibition, % at 57.5 µM. 410,000 tested, 4.5% active; in the data active = activity change below about -60%; inconclusive = no clear call, values can overlap the other calls; inactive = above about -39%; note: % is set by controls: 0 for no effect and ±100 for the full control effect
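Luciferase read-out from HCMV-luciferase-infected HFFs (MOI 1 PFU/cell) 72 h post infection at 37C; compounds added after 16 h cell attachment; activity normalized between buffer-only basal and Salinomycin (10uM) inhibitor controls.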
Shiga toxin inh = Shiga toxin inhibition. Vero cells, Shiga toxin protein synthesis inhibition reporter. inhibition, % at 38.7 µM. 290,000 tested, 9.2% active; in the data active = inhibition mostly above about 28%, no sharp cut-off; inactive = mostly below about 43%; note: 0% is about no effect
Pf growth 96h = inhibits malaria parasite growth, 96 h. P. falciparum luciferase reporter growth, 96 h. Potency, µM (titrated, usually from 28.7 µM), without a hit: at the top dose activity change, negative = inhibition, hits mostly inhibitors. 320,000 tested, 6.9% active. AID 504834; note: potency is the fitted concentration of half-maximal effect; % is set by controls: 0 for no effect and ±100 for the full control effect
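Erythrocytes infected with luciferase-expressing P. falciparum were dispensed at 2% hematocrit and 0.05% parasitemia (final), then incubated with compounds 96 hours at 37 C in 5% CO2. Luminescence after detection reagent addition reported growth.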
CHX counter = affects cycloheximide protein synthesis inhibition readout, counter-screen; cell reporter, cycloheximide protein synthesis inhibition counterscreen; max response, %; 300,000 tested, 12% active; in the data active = max response mostly above about 13%, no sharp cut-off; inactive = mostly below about 14%; note: read at 38.3 µM for the half of the compounds with a filed dose; 0% is about no effect
Pf growth 48h = inhibits P. falciparum growth in the first generation, 48 h; P. falciparum luciferase growth in erythrocytes, 48 h; Potency, µM (titrated, usually from 28.7 µM), inactives show top-dose activity change, negative = inhibition, most hits filed as inhibitors; 310,000 tested, 5.9% active; AID 504832; note: potency is the fitted concentration of half-maximal effect; % is set by controls: 0 for no effect and ±100 for the full control effect
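In quantitative HTS format, infected erythrocytes bearing luciferase-reporter parasites were treated for a single generation at 37 C. Luminescence after adding detection reagent served as the growth measure.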
Starred values were filed as active, the others as inactive; ? = inconclusive; . = not tested or not shown; + = active, no number; [ ] = remark or other dose. Unless noted, calls come from the whole dose curve; as a rule, active = well fitted inhibition curve with a large enough effect; inconclusive = small, poorly fitted or top-dose-only effect, or another doubt; inactive = no such curve, though single readings can be large or run the other way.

SMILES	HCMV inh	Shiga toxin inh	Pf growth 96h	CHX counter	Pf growth 48h
CC1CC1C(=O)Nc1ccc(-c2ccccc2)cc1 (configuration not stated)	-13	83*	13µM*	45*	-12%
NNC(=O)c1nc2ccccc2s1	28	.	.	.	.
CCOC(=O)NC(=O)CSc1nc(C)cc(C)c1C#N	87	17	9.3µM*	22	148%
O=C(/C=C/c1ccccc1)N1CCN(c2ccccn2)CC1	12	15	103%	10	17%
CCOc1cc(/C=C\c2[nH]c(=O)[nH]c(=O)c2[N+](=O)[O-])ccc1OC(C)CC (configuration not stated)	-97*	-5	?	4	.
O=C(C1CCN(S(=O)(=O)c2cc(Cl)ccc2Cl)CC1)N1CCOCC1	-11	3	4%	-2	?
CC(C)Cn1c(=O)c2ccccc2n2c(CCC(=O)N3CCN(c4ccccc4F)CC3)nnc12	51	.	.	.	.
O=C(CCN1C(=O)/C(=C\c2ccccc2F)SC1=S)N1CCOCC1	2	.	.	.	.
COc1ccccc1NC(=O)CN(Cc1ccco1)C(=O)c1cc(Cl)c(OC)c(OC)c1	4	.	.	.	.
COCC(=O)OCC(=O)Nc1cc(C)c(C)cc1[N+](=O)[O-]	?	24	-16%	16*	32%
CCOC(=O)CNC(=O)CSc1ncnc2c1cnn2-c1ccc(Cl)cc1	21	-4	.	-3	18%
CC(C)c1ccc(/C=N/NC(=O)CCNC(=O)c2ccccc2)cc1	5	96*	34%	21*	-5%
CCCCOc1ccc(NC2=NC3(CCCCC3)N=C(N)N2)cc1	-31	-12	8%	5	0.66µM*
Cc1nnc(NC(=O)Cn2nc(C)c3ccccc3c2=O)s1	-20	-24	6%	1	0%
COc1ccccc1C(C)NC(=O)c1ccc(C)o1 (configuration not stated)	101	-16	13µM*	-2	.
COc1ccc(N2CCN(S(=O)(=O)c3ccc(-c4cnc(C5CC5)o4)cc3)CC2)cc1	-18	-3	?	0	-10%
CC(C)c1nc2sc(C(=O)O)c(N)c2c2c1CCCC2	?	-2	13µM*	-3	?
C#CC(=O)N(c1cccc(OC)c1)C(C(=O)NC1CCCC1)c1cccs1 (configuration not stated)	-101*	-32	?	-11	31%
Cc1cc(C)c2c(NC(=O)c3ccccc3)c(C(=O)Nc3ccc(F)cc3)sc2n1	4	.	.	.	.
COc1c(O)c(O)c2cc(OC)c3c(OC)cc(=O)c4c5c(=O)c(OC)c(C(C)=O)c6c5c(c1CC=6C)c2c34	.	-5	.	1	.
CCc1c(C)[nH]c2ccc(OC)cc2c1=S	-71*	-11	?	-2	?
COC(=O)c1c(C(=O)OC)c(-c2ccc(C)cc2)n2c1CS(=O)(=O)C2	9	-3	1.7µM*	-6	.
Cc1c(Cl)cccc1NC(=O)N1CCN(Cc2cc(=O)n3nc(-c4ccccc4F)sc3n2)CC1	29	.	.	.	.
O=C(Cn1cc(SCc2c(F)cccc2Cl)c2ccccc21)N1CCCCCC1	83	.	.	.	.
O=C(/C=C/c1cccs1)c1ccc([N+](=O)[O-])cc1	0	9	0%	1	20%
SMILES	HCMV inh	Shiga toxin inh	Pf growth 96h	CHX counter	Pf growth 48h
COc1ccccc1C(=O)Nc1cccc(OCc2cc(=O)n3c4c(sc3n2)CCCC4)c1	22	.	.	.	.
COc1ccc(OC)c(NC(=O)CN2C(=O)COc3ccc(C)cc32)c1	10	-3	?	-1	?
Cc1nn(-c2ccccc2)c(Cl)c1/C=N/NC(=O)c1ccc(NS(=O)(=O)c2cccs2)cc1	.	32	-8%	20*	?
Cc1ccc(-c2nn3c(-c4ccccc4C)nnc3c3ccccc23)cc1	-39	.	.	.	.
CCCCOC(=O)n1c(=S)oc2cc(Cl)ccc21	-29	101*	41%	24*	23%
CC(C)Oc1ccc(C(=O)Nc2ccc(N3CCCC3)cc2)cc1	.	27*	9.3µM*	20*	13µM*
C=CCc1ccccc1OCCn1nnc2ccccc21	8	.	14%	8	-4%
Cc1ccc(NS(=O)(=O)c2cc([N+](=O)[O-])ccc2NNC(=S)Nc2cc(C)ccc2C)c(C)c1	-103*	-13	9.3µM*	5	15µM*
COC(=O)c1ccccc1C(=O)N1CCOCCN(C(=O)c2ccccc2C(=O)OC)CCOCC1	62	-8	23%	-4	9%
O=C1C(n2ccc3ccccc32)c2cccc(F)c2N1Cc1ccc(Cl)nc1 (configuration not stated)	-13	.	.	.	.
Cc1ncoc1C(=O)N1CCCC(C(=O)c2cccc(OC(C)C)c2)C1 (configuration not stated)	-22	1	9%	7	-4%
CC(C)C[C@H]1CNC(=S)N1C[C@H]1CCCN1C[C@H](CC(C)C)N1C[C@H](Cc2ccc(O)cc2)N(CCc2ccccc2)C1=S	-95*	.	.	.	.
CCCNC(=O)CCNS(=O)(=O)c1ccc2c(c1)c(=O)n(C)c(=O)n2C	-25	.	.	.	.
O=C1C2C3C=CC(C3)C2C(=O)N1CCc1ccccc1 (configuration not stated)	3	34	?	8	.
O=C(Nc1ccc(/C=C/c2nc3ccccc3o2)cc1)c1c(F)cccc1F	8	+	-36%	28*	-66%
Cc1ccc(-n2c(C)cc(C(=O)COC(=O)c3ccc[nH]c3=O)c2C)cc1C	-21	67*	?	27*	-26%
O=C(Nc1nccs1)c1cc2c(s1)-c1ccccc1OC2	?	71*	-4%	21*	.
Nc1n[nH]c(C2CC2)c1N=Nc1ccc(Cl)cc1	2	35	79%	8	37%
CC(C)N(CC#CC(O)(c1ccccc1)c1ccccc1)CCO	43	-6	2.3µM*	-3	-11%
CN(C)CC(=O)Nc1cc(C(F)(F)F)ccc1Cl	42	5	-17%	3	17%
Cc1cccc(NC(=O)Cn2c(=O)n(CCc3ccccc3)c(=O)c3ccccc32)c1	-1	.	.	.	.
Fc1ccccc1NC(=S)NCCc1ccccc1	-19	59*	63%	39*	57%
Cc1csc2nc(O)c(C(=O)NC3CCCCC3C)c(=O)n12 (configuration not stated)	-29	.	?	.	7.4µM*
COc1cc(C(=O)NCC2CCCO2)cc(OC)c1OC (configuration not stated)	74	-3	?	-2	18%
COc1cc2c(cc1OC)CN(c1ccc([N+](=O)[O-])cc1C#N)CC2	?	-11	15µM*	9	-7%
O=Cc1c(C(=O)O)n(CC(=O)O)c2ccccc12	79	-11	-1%	4	23%

Screening data (PubChem)
